Inconclusive results are not listed. A call without a number means that no potency is given here. Activity calls are given as the source filed them. The call rests on the fitted dose curve; in most records, active means well fitted cell-killing curve with a large enough effect; inconclusive means small, poorly fitted or top-dose-only effect; inactive means flat fitted curve, though single readings scatter.
Potency means the concentration at half of the fitted maximal effect.

This assay in a line: Cell Viability - LYMP2-007 (AID 979).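 Further: cells exposed to compound for 24 h before reading; nearly all actives have a fitted effect of over 60% in size.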 The following applies: LYMP2-007 lymphoblastoid cell viability; series mostly up to 92.2 µM. The text has this: NIH Chemical Genomics Center [NCGC]
NIH Molecular Libraries Screening Centers Network [MLSCN]
National Institutes of Environmental Health Sciences [NIEHS]
National Toxicology Program [NTP]
We have developed a 1536-well cell-based assay for quantitative high throughput screening (qHTS) against a number of cell lines to determine in vitro cytotoxicity of small molecules. This particular assay uses a human lymphoblastoid cell line (LYMP2-007) purchased from Coriell Institute for Medical Research.
NCGC Assay Protocol Summary:
The CellTiter-Glo luminescent cell viability assay (Promega) is a homogeneous method to measure the number of viable cells in culture. The end point readout of this assay is based on quantitation of intracellular ATP, an indicator of metabolic activity, using the luciferase reaction. Luciferase catalyzes the oxidation of beetle Luciferin to oxyluciferin and light in the presence of ATP. The luminescent signal is proportional to amount of ATP present.
Using the CellTiter-Glo luminescent cell viability assay, the amount of cellular ATP was measured in the lymphoblastoid cell line with complete culture medium following compound treatment for 24 hours. The assay was performed in opaque white Kalypsys 1536-well plates. In the screen, tetraoctylammonium bromide was used as positive control. Library compounds were measured for their ability to cause acute toxicity in the cell line, as reflected by a decrease in intracellular ATP levels, in a concentration-dependent manner. […] AC50 values were determined from concentration-response data modeled with the standard Hill equation.
qHTS protocol for CellTiter Glo lymphoblastoid cellular assay
[Step] [Parameter] [Value] [Description]
1. Reagent; 5 uL; 2500 lymphoblastoid cells/well
2. Time; 5 hr; 37 C incubation
4. Controls; 23 nL; Tetraoctylammonium bromide 6.4pM to 92 uM
5. Time; 24 hr; 37 C incubation
6. Reagent; 5 uL; CellTiter Glo reagent
7. Time; 30 min; Room Temperature
8. Detection; Luminescence; Viewlux plate reader
Keywords: cell viability, cytotoxicity, lymphoblastoid cell line, luminescence, NTPHTS, NTPHTS_NCGC, NIEHS, DSSTox, MLSMR, MLSCN, NIH Roadmap, qHTS, NCGC
`CC(C)(c1ccccc1)c1ccc(O)cc1`: the Potency entry was “inactive”. With `CC(O)CCl` (stereo not given) the entry was “inactive”. For the compound `C[N+](C)(C)Cc1ccccc1`, the Potency entry is “inactive”. The entry for `CN=C=S` is “inactive”; for `C=CCOC(C)=O` it is “inactive”; for `Clc1nc(Cl)nc(Cl)n1` it is “inactive”. Regarding `O=C(O)CC(O)(CC(=O)O)C(=O)O`, the Potency was 50.1 µM (active). The entry for `CCCCOC(=O)c1ccccc1C(=O)OCCCC` is “inactive”; for `C/C=C/c1ccc2c(c1)OCO2` it is “inactive”. Regarding `C=CC1CC=CCC1` (stereo not given), the Potency entry is “inactive”. The entry for `C=CC(N)=O` is “inactive”. `CCSC(=O)Cl`: the Potency entry is “inactive”. Regarding `Clc1nc(Cl)nc(Nc2ccccc2Cl)n1`, the Potency entry was “inactive”. The entry for `C=CCc1ccc2c(c1)OCO2` is “inactive”; for `CC(C)(OO)c1ccccc1` it is 31.6 µM (active).

Consider `N#CCCCl`, for which the Potency result is “inactive”.

Take `C=CCc1ccc(OC)cc1`: the Potency result was “inactive”.

As for `CCCC(=O)Cl`, the Potency entry was “inactive”. With `C=C(Cl)Cl`, the Potency entry was “inactive”. As to `CC(=O)[O-].CC(=O)[O-].O.O.O.[Pb+2]`, the Potency entry is “inactive”.

As to `ClC1=C(Cl)C2(Cl)C3C4CC(C5OC45)C3C1(Cl)C2(Cl)Cl` (stereo not given), the Potency is 31.6 µM (active). For `C1CCC2CCCCC2C1` (stereo not given), the Potency result is “inactive”. On to `CCOP(=S)(OCC)SCSC(C)(C)C`, for which the Potency entry was “inactive”.

As for `CCCOC(=O)c1ccccc1C(=O)OCCC`, the Potency entry was “inactive”. In the case of `NC(=S)Nc1ccccc1`, the Potency entry is “inactive”.

In the case of `ClC1=C(Cl)C2(Cl)C3C4C=CC(C4)C3C1(Cl)C2(Cl)Cl` (stereo not given), the Potency result is “inactive”. For `O=C=NC1CCCCC1`, the Potency result is “inactive”. Turning to `Cc1cccc([N+](=O)[O-])c1`, the Potency entry is “inactive”. With `O=[N+]([O-])c1cccc2ccccc12` the entry was “inactive”. With `c1ccc(-c2ccccc2)cc1` the entry was “inactive”; with `CCCSC(=O)Cl`, “inactive”. Consider `CCOc1ccc(N)cc1`, for which the Potency result was “inactive”. With `C[C@H]1CCCC(=O)CCC/C=C/c2cc(O)cc(O)c2C(=O)O1`, the Potency result was “inactive”. Regarding `[O-][Br+2]([O-])O`, the Potency result was “inactive”. Regarding `C=C(C)C#N`, the Potency result was “inactive”. On to `COC1=CC(=O)OC(CCc2ccccc2)C1` (stereo not given), for which the Potency result was “inactive”. On to `O=S1OCC2C(CO1)C1(Cl)C(Cl)=C(Cl)C2(Cl)C1(Cl)Cl` (stereo not given), for which the Potency entry was “inactive”. For the compound `c1ccc(N=Nc2ccccc2)cc1`, the Potency is 31.6 µM (active). For the compound `Oc1ccc(Cl)cc1Cl`, the Potency result is “inactive”. Regarding `c1ccc(OP(Oc2ccccc2)Oc2ccccc2)cc1`, the Potency result was “inactive”.

For the origin of these results see PubChem BioAssay (NCATS).
